# ROC1-CUL1 inh: human ROC1-CUL1 E3 ligase inhibition. 140,000 tested, 0.6% active. AID 1347404. in vitro K48 di-Ub FRET, acceptor:donor ratio, 45 min. P62877+Q13616. inhibition, % at 10 µM; in the data active = inhibition above about 25%
# Target sequence (P62877 whole entry, looked up): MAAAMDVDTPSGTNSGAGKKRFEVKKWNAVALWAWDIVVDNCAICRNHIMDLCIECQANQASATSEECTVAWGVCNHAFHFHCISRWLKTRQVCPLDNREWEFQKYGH
# Target sequence (Q13616 whole entry, looked up): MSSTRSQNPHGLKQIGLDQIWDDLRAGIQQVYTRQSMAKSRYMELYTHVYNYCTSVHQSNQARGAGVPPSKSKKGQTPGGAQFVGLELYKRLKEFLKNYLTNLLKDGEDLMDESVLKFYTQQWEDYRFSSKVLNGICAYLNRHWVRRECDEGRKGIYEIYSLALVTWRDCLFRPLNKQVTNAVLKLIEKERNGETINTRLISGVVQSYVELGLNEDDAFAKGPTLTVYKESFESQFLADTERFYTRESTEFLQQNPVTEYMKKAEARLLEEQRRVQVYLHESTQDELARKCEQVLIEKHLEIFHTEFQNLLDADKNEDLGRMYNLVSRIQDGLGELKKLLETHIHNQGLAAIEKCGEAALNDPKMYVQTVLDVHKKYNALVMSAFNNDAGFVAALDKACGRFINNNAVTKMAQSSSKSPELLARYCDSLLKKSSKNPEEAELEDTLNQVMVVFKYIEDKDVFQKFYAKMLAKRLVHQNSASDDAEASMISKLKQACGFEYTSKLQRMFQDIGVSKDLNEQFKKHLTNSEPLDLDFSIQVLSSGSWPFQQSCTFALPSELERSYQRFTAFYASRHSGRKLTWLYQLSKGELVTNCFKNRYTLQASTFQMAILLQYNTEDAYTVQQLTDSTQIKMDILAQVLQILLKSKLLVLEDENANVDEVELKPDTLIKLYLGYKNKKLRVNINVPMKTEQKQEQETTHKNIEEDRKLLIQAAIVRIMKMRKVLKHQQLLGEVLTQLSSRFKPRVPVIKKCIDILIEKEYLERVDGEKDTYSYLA
# * marks the source's active call; other numbers are inactive results. Shown is part of a subset that was picked to be rich in hits.
SMILES,ROC1-CUL1 inh
CSc1nsc(SCSc2nnc(-c3ccccc3)o2)n1,-3.7
COC(=O)c1ccc(C(=O)OC)c(NC(=O)c2ccc(Br)cc2)c1,-8.9
CCOC(=O)c1cc(-c2ccc(/C=C(\C#N)c3nc4ccc(C)cc4[nH]3)o2)ccc1Cl,-4.1
O=C(O)c1cc(N2C(=O)/C(=C\c3ccc(-c4ccc(Br)cc4)o3)C=C2c2ccccc2)ccc1O,97.1*
COc1ccc(C2C(C#N)C(=N)SC(=N)C2C#N)cc1OC (stereo not given),1.4
CC1=NN(C(=O)c2cccc([N+](=O)[O-])c2)C(C)(O)C1 (stereo not given),-3.8
CC(c1ccccc1)C1(O)OC(=O)c2ccccc21 (stereo not given),7.4
COc1ccc2nc(Cl)c(-c3nnc4c(Cl)nc5ccccc5n34)cc2c1,-9.4
CCOc1cc(/C=C2/C(=O)NN(c3ccc(C(=O)OC)cc3)C2=O)cc(Br)c1OC(C)=O,18.8
Nc1cccc(C(=O)OCC(=O)c2ccccc2)c1,-6.1
O=C(NCc1ccco1)c1nn2c(C(F)(F)F)cc(-c3cc(Br)cs3)nc2c1Br,-12.2
Cc1ccccc1/C=C/C(=O)C1C=C(Br)C=CC(=O)C1=O (stereo not given),-1.5
COc1cc(/C=N/NC(=O)c2ccc(Br)o2)cc(OC)c1OC,1.6
CC(C)(O)C#Cc1ccc(CN2CCOc3ccc(C(O)C4CCCCC4)cc3C2)cc1 (stereo not given),10.1
COc1ccc2cccc(/C=C3\C(=O)NN(c4ccc(Cl)c(Cl)c4)C3=O)c2c1,7.8
CN(Cc1ccc(F)cc1)C(=O)C1CCCN(C2CCN(C(=O)C3CC3)CC2)C1 (stereo not given),-3.0
CCN=C1CC=C(Br)C=C(C(=O)/C=C/c2ccc(Br)cc2)C1=O,93.5*
CC1(C)CC(=O)C2C=C(c3nc(-c4ccc(Cl)cc4)cs3)C(=O)N=C2C1 (stereo not given),-4.5
O=C1NC(=S)N(c2cccc(Br)c2)C(=O)/C1=C/c1cc(Br)c(O)c(Br)c1,4.4
C=CCOc1c(Br)cc(CC2=NC(=S)N(C)C2=O)cc1OCC,-6.1
CCC(C)n1nc(C)cc1NC(=O)Cn1nc(-c2ccn[nH]2)c2ccccc21 (stereo not given),-2.6
CCOC(=O)CN1CCN(Cc2ccc(Cl)cc2)CC1,-1.9
O=S(=O)(O)c1cccc2cc(O)ccc12,8.6
CC(C)NC(=O)c1cccnc1Cl,6.7
CCOc1ccc(/C=C2\C(=O)NC(=S)N(c3cccc(C)c3C)C2=O)cc1,-1.4
SMILES,ROC1-CUL1 inh
CCOc1cc(-n2ncc(OCC)c(Cl)c2=O)nc(SC)n1,1.4
COc1cc(CNC2CCOCC2)ccc1OCC(O)CN1CCCCCC1 (stereo not given),0.6
O=C1NC(=S)N(c2ccccc2)C(=O)/C1=C/c1cc(Br)ccc1O,1.9
CC(C)N1C(=O)/C(=C/c2ccc3c(c2)OCO3)C(=O)N(Cc2ccco2)C1=O,101.8*
COCCN1C(=O)/C(=C/c2ccc(-c3ccc(C(=O)O)c(Cl)c3)o2)SC1=Nc1ccccc1,1.9
Cc1c(C=C2C(=O)NC(=S)NC2=O)c2ccccc2n1CC(=O)NCc1ccco1,61.6*
CCN1CCN(C2(C(=O)NC3CCOC(C)(C)C3)Cc3ccccc3C2)CC1 (stereo not given),-2.5
O=C1C(=O)N(c2nnc(SCc3ccccc3Cl)s2)C(c2ccc(Cl)cc2)C1C(=O)c1cc2ccccc2o1 (stereo not given),28.7*
Clc1ccc2c(NCCN3CCN(CCCCCCCN4CCN(CCNc5ccnc6cc(Cl)ccc56)CC4)CC3)ccnc2c1,26.8*
O=[N+]([O-])c1ccc(N2CCCCC2)nc1,4.3
Cc1ccccc1N1C(=O)C(=O)C(C(=O)c2ccc(Cl)cc2)C1c1ccccc1 (stereo not given),3.5
O=[N+]([O-])c1ccccc1C=Nc1ccccc1Cl,-4.2
CCN1C(=O)/C(=C/c2ccc(-c3ccc(Cl)c(C(=O)O)c3)o2)C(=O)NC1=S,87.1*
CCOC(=O)c1cnc2c(C)c(Cl)ccc2c1NCCN(C)C,-1.2
CCOc1c(Cl)cc(CNc2ccc(N3CCCC3)cc2)cc1OC,67.8*
CCC(=O)N1c2ccccc2C(C)(c2ccccc2)CC1(C)C (stereo not given),2.6
CC(C)(C)c1ccc(C(=O)Oc2ccc3c(-c4ccccc4C(=O)O)c4ccc(=O)cc-4oc3c2)cc1,33.4*
COC(=O)c1csc([N+](=O)[O-])c1SC(C)=O,76.9*
CN1C(=O)/C(=C\c2ccc(-c3ccccc3C(=O)O)o2)SC1=S,3.7
CCOC(=O)C1C(C)=NC(=O)NC1c1ccc(C)o1 (stereo not given),8.4
O=C1CC(c2ccccc2)CC2=Nc3ccccc3NC(c3cccc4ccccc34)C12 (stereo not given),2.8
Cc1cc(/C=N\NC(=O)CN(CCc2ccccc2)S(=O)(=O)c2ccc(Cl)cc2)c(C)n1-c1ccc(Cl)c(Cl)c1,-2.8
C=CC(C)(CC[C@H]1[C@@]2(C)CCCC(C)(C)[C@@H]2[C@@H](OC(C)=O)C[C@@]1(C)OC(C)=O)OC(C)=O (stereo not given in full),9.1
COCC1CCN(c2ccc(-c3nc(C(C)C)no3)cn2)C1 (stereo not given),13.4
O=C1NC(=S)N(c2ccccc2)C(=O)/C1=C/c1ccc(Sc2ccc(Cl)cc2)s1,32.8*
SMILES,ROC1-CUL1 inh
COc1ccc(-c2cnnc(N3CCC(N(C)C)C3)n2)c(OC)c1 (stereo not given),6.0
C1=C(c2ccc(-c3ccccc3)cc2)N2C(=NN=C(c3ccccc3)C2c2ccccc2)S1 (stereo not given),-18.5
O=C(/C=C/C(=O)c1ccccc1)c1ccccc1,26.7*
O=S(=O)(N1CCCC1)N1CCN(c2ccc(Cl)cc2)CC1,-8.2
Cc1cc(C)n(-c2nc3c(c(=O)[nH]c(=O)n3C)n2CCC(C)C)n1,1.5
CCN1CC=C2C(C#N)C(=N)C(C#N)(C#N)C(c3cccc(C)c3)C2C1 (stereo not given),-4.2
C=CCN1C(=O)C(C#N)=C(C)/C(=C\c2ccc(-c3ccc(Cl)c(C(=O)OC(C)C)c3)o2)C1=O,2.0
COc1ccc(-c2[nH]nc3c2C(c2ccc(Br)cc2)C(C#N)C(=N)O3)cc1 (stereo not given),13.7
COc1cc(OC)c(C(=O)Nc2cccc(SC)c2)cc1OC,6.3
CCCCCCCc1nn2c(N)c(C=C3C=C(Cl)C(=O)C(Cl)=C3)c(=O)nc2s1,95.2*
Cc1c(N=Cc2cc3c(cc2[N+](=O)[O-])OCO3)cccc1[N+](=O)[O-],90.7*
CCN(CC)c1ccc(/C=C2\C(=O)NN(c3ccc(Cl)c(Cl)c3)C2=O)cc1,1.9
Cc1ccccc1NC(=O)Cc1cccs1,6.5
COCCNC(=O)N1CCN(Cc2ccccc2)CC1,3.9
CC(=O)Nc1cccc(S(=O)(=O)N2CCC(CO)(CCc3ccccc3)CC2)c1,10.6
Cc1ccc(C(=O)O)cc1-c1ccc(CC2=NC(=O)N(c3ccc(Cl)cc3)C2=O)o1,50.2*
O=C(/C=C/c1ccco1)Nc1ccc2oc(-c3cccnc3)nc2c1,54.0*
COc1cc(/C=C2/C(=O)NN(c3ccc(I)cc3)C2=O)cc(Br)c1OC(C)=O,3.4
CCc1noc(CN(C)c2ccc(-c3nc(C(C)C)no3)cn2)n1,1.3
COc1cccc2c1NC(=O)C(Cl)(Cl)C2=O,-2.5
CCN1C(=O)/C(=C\c2cccc(F)c2)NC1=S,-5.6
OC1CCCN(Cc2nc(-c3ccc(Cl)cc3)no2)C1 (stereo not given),1.4
CCN(CC)CN1C(=O)S/C(=C/c2ccc(N(CC)CC)cc2)C1=O,10.1
C=CCn1c(Sc2nc3c(C(=O)OCC)nnn3c3ccccc23)nnc1-c1ccccc1,4.7
COc1ccc(-n2nc(C)c3[nH]c(-c4nn(C)cc4Cl)nc32)cc1,-2.0

# Screening data (PubChem BioAssay)
